# Results filed as inconclusive are left out. Where a call stands in place of a potency, no number is given. The source holds several records for some structures; these can differ, active in one and inactive in another. The source made the active and inactive calls. Calls follow the shape of the dose curve; as a rule, active = well fitted activation curve with a large enough effect in the repeat runs; inconclusive = weak or mixed curves; inactive = no such curve, though single readings can be large or run the other way.
# Target: Nuclear receptor subfamily 1 group I member 2 (Homo sapiens) (UniProt O75469)
# Sequence (O75469 whole entry, looked up): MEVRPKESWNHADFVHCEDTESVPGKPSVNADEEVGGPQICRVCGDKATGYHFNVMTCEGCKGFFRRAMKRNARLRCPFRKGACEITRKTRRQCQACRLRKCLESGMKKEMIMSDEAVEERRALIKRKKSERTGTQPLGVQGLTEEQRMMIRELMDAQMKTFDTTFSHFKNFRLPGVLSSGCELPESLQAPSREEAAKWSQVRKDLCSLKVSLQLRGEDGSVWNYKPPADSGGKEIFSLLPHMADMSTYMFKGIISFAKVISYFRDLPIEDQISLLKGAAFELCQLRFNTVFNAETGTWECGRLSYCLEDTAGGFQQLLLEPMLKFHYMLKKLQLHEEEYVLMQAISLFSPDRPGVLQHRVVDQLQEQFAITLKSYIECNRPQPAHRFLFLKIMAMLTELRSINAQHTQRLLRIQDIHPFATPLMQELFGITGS
# Test: Human pregnane X receptor (PXR) small molecule agonists, qHTS assay (AID 1346982); also: nearly all actives have a fitted effect of over 35% in size
# Details: PXR-Luc HepG2, CYP3A4 luciferase reporter, 24 h; series mostly up to 92.4 µM
# Description: National Center for Advancing Translational Sciences [NCATS]
# NIH Chemical Genomics Center [NCGC]
# U.S. Environmental Protection Agency [EPA]
# National Institutes of Environmental Health Sciences [NIEHS]
# National Toxicology Program [NTP]
# The human pregnane X receptor (hPXR) regulates the expression of several drug metabolizing enzymes and induction of these proteins is a major mechanism for developing drug resistance in cancer. One such key enzyme catalyzing the drug metabolism is cytochrome P450 3A4 (CYP3A4). Changes in CYP3A4 expression affect drug metabolism, thereby reducing the therapeutic efficacy and altering toxicological response to a drug and which finally causes adverse drug interaction. To screen Tox21 libraries for compounds that activate hPXR-mediated CYP3A4 gene expression, PXR-Luc HepG2 cells were used.
# PXR-Luc HepG2 cells were dispensed at 2,000 per well in 5uL of assay medium containing 5% charcoal-stripped FBS into white solid bottom 1536-well plates (Corning Life Sciences, Corning, NY) using a Multidrop Combi (Thermo Scientific, Waltham, MA) dispenser. The assay plates were incubated at 37 C and 5% CO2 for 5hr, and then 23nL of compounds dissolved in DMSO and positive control were transferred using a Pintool station (Wako, San Diego, CA). The assay plates were incubated at 37C and 5% CO2 for 24hr. For luciferase read, 4uL of ONE-Glo reagent (Promega Corporation, Madison, WI) was added to each well of the assay plates using Flying Reagent Dispenser (FRD, Aurora Discovery, San Diego, CA) and incubated the assay plates at room temperature for 30min. The luminescence signal was quantified using a ViewLux plate reader (Perkin Elmer, Shelton, CT).
# Potency is read from the fitted curve at half-maximal effect.
row,SMILES,Potency
1,Cc1ccccc1N=C(N)Nc1ccccc1C,inactive
2,Clc1ccc(Nc2nnc(Cc3ccncc3)c3ccccc23)cc1,29.8 µM (active)
3,CC(=O)Nc1ccc(C)cc1C,inactive
4,CC1=C(Br)C(=O)C(Br)=C/C1=C(/c1ccccc1S(=O)(=O)O)c1cc(Br)c(O)c(Br)c1C,inactive
5,O=C(/C=C/c1ccc(O)c(O)c1)O[C@@H]1C[C@@](OC(=O)/C=C/c2ccc(O)c(O)c2)(C(=O)O)C[C@@H](O)[C@@H]1O,inactive
6,CCCCN(CCCC)C(C(N)=O)c1ccc(OC)cc1 (stereo not given),11.9 µM (active)
7,Nc1nc2ccc([N+](=O)[O-])cc2s1,30.6 µM (active)
8,COc1cc(C(=O)NC2CCN(C)CC2)ccc1Nc1ncc2c(n1)N(C1CCCC1)CC(F)(F)C(=O)N2C,19.9 µM (active)
9,CN1CCCC(CC2c3ccccc3Sc3ccccc32)C1 (stereo not given),inactive
10,CN(C(=O)CN(CCO)CC(=O)N(C)C(C)(C)Cc1ccccc1)C(C)(C)Cc1ccccc1,2.37 µM (active)
11,CCC=CC#N,47.1 µM (active)
12,CCC1CO1 (stereo not given),inactive
13,CC1(CN2CCC(n3c(=O)[nH]c4ccccc43)CC2)OCc2ccccc2-n2cccc21 (stereo not given),29.8 µM (active)
14,C=C(C)CCCC(C)CCO (stereo not given),54.5 µM (active)
15,CCC(OCCCOC)OC(C)=O (stereo not given),inactive
16,N#CCc1ccc(Cl)cc1Cl,inactive
17,C[C@H]1C[C@H](O)c2ccsc2S1(=O)=O,inactive
18,Cc1ccc2c(Br)cc(Br)c(O)c2n1,11.9 µM (active)
19,Cc1ccco1,inactive
20,CCCCOc1ccc(OCCCN2CCOCC2)cc1,21.1 µM (active)

row,SMILES,Potency
1,CCC1(CO)COCOC1,inactive
2,CCC(C)COC(C)=O (stereo not given),inactive
3,CC(=O)OCC(=O)NCCCOc1cccc(CN2CCCCC2)c1,inactive
4,CC(CN(C)C)C(C)(O)Cc1ccc(Cl)cc1 (stereo not given),inactive
5,CC(=O)NC1(c2cccc(F)c2)CCN(CC[C@@]2(c3ccc(Cl)c(Cl)c3)CN(c3ccccc3)C(=O)CO2)CC1,19.4 µM (active)
6,N#[N+]c1ccc2c(S(=O)(=O)[O-])cccc2c1O,inactive
7,Brc1cc(Br)c(Oc2cc(Br)c(Br)cc2Br)cc1Br,29.9 µM (active)
8,CC[N+](CC)(CCNC(=O)C(=O)NCC[N+](CC)(CC)Cc1ccccc1Cl)Cc1ccccc1Cl,inactive
9,C1COC1,inactive
10,CCOC(=O)/C=C/C(=O)OCC,inactive
11,O=C(O)CCC(=O)C(=O)O,inactive
12,c1ccc2c(c1)CCc1ccccc1N2,61.4 µM (active) and inactive
13,CCCC(=O)C(=O)O,inactive
14,CC(C)=CCC/C(C)=C/CC/C(C)=C/C(=O)OCC(=O)[C@@]1(O)CC[C@H]2[C@@H]3CCC4=CC(=O)C=C[C@]4(C)[C@H]3[C@@H](O)C[C@@]21C,1.88 µM (active)
15,c1csc(SSc2cccs2)c1,9.69 µM (active)
16,COC(=O)CS,inactive
17,FC(F)(F)c1ccccc1Cl,inactive
18,CCC(C)(C)OC,inactive
19,NC(=O)c1ccncc1,inactive
20,OC[C@H]1O[C@@H](n2cnc3c(=S)nc[nH]c32)[C@H](O)[C@@H]1O,11.9 µM (active)
